Compounds without any hit were thinned out: in the full panel of roughly 83,000, 20% have a hit.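 Plates (96-well) were seeded with cells, treated with compound at one concentration, and incubated for 48 hours before percent growth was determined.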 Calls of active or inactive are those of the source. Rule for the calls: active = growth percent below 10; inactive = the rest.
Columns and labels:
Experiment in all cases: NCI-60 one-dose screen, 48 h (100 = growth as untreated, 0 = no growth, -100 = all killed)
Details in all cases: 10 µM unless noted
[1] = system: DU-145 prostate
[2] = system: K-562 leukemia
[3] = system: MALME-3M melanoma
[4] = system: MDA-MB-231 breast
[5] = system: RXF 393 renal
[6] = system: SF-268 CNS
[7] = system: SF-295 CNS
[8] = system: SF-539 CNS
[9] = system: UACC-257 melanoma
[10] = system: M14 melanoma
[11] = system: HCT-15 colon
[12] = system: HT29 colon
[13] = system: SNB-75 CNS
[14] = system: SNB-19 CNS
[15] = system: U251 CNS
[16] = system: PC-3 prostate
[17] = system: SK-MEL-5 melanoma
[18] = system: UACC-62 melanoma
[19] = system: LOX IMVI melanoma
[20] = system: SK-MEL-28 melanoma

Measured: growth

COc1cc(-c2n/c(=C\c3c(O)[nH]c4ccc(Cl)cc34)cc3c2=Nc2ccccc2-3)cc(OC)c1OC
active: [1] -15.4% | [2] 3.48% | [3] -40.3% | [4] -14.9% | [5] -70.3% | [6] -11.8% | [7] 7.89% | [10] 0.836% | [12] -11.2% | [13] -4.26% | [15] -84.3% | [16] -13.1% | [18] 2.11% | [19] -63.6%
inactive: [8] 31.2% | [9] 27.2% | [11] 28.4% | [14] 14.9% | [17] 44.7% | [20] 16.5%

O=C(/C=C/c1c(Cl)nc2sccn12)c1ccc(F)c(F)c1
inactive: [1] 96.1% | [2] 48.1% | [3] 113% | [4] 81.8% | [5] 69.7% | [6] 81.4% | [7] 91.9% | [8] 96.5% | [9] 73.9% | [10] 87.2% | [11] 90.4% | [12] 87% | [13] 60.4% | [14] 87.9% | [15] 90.7% | [16] 78.8% | [17] 66.4% | [18] 68.7% | [19] 92% | [20] 96%

CCN(CC)CCN1C(=O)c2c(c(C)c3c(oc4cc(O)ccc43)c2C)C1=O
active: [1] -89.2% | [2] -58.5% | [4] -68.7% | [10] -79.3% | [11] -58.9% | [12] -37.2% | [14] 9.88% | [15] -87.9% | [16] -75.1%
inactive: [3] 84.2% | [5] 79.4% | [6] 74.5% | [7] 103% | [8] 90.8% | [9] 97.7% | [13] 90.3% | [17] 79% | [18] 86.2% | [19] 94% | [20] 63.1%

COc1cc(C2CC(c3ccc(Nc4ccnc5cc(Cl)ccc45)cc3)=NN2C=O)cc(OC)c1OC (stereo not given)
active: [12] -37.3% | [19] 0.138%
inactive: [1] 66.4% | [2] 26% | [3] 25.2% | [4] 85.8% | [5] 83.6% | [6] 90.1% | [7] 75.2% | [8] 73.2% | [9] 60.1% | [10] 75.1% | [11] 48.8% | [13] 75.7% | [14] 82% | [15] 44.6% | [16] 80.6% | [17] 37.3% | [18] 46.3% | [20] 22.4%

CCOP(=O)(OCC)C1CP(=O)(c2ccccc2)CC(C)=C1Cl (stereo not given)
inactive: [1] 104% | [2] 93.4% | [3] 90.9% | [4] 95% | [5] 78.1% | [6] 104% | [7] 96.7% | [8] 104% | [9] 92.2% | [10] 63.2% | [11] 102% | [12] 118% | [13] 90.9% | [14] 104% | [15] 96.9% | [16] 90% | [17] 103% | [18] 95.1% | [19] 88.9% | [20] 104%

O=C(CSc1nnc(-c2ccc(NC(=O)c3cccnc3)cc2)o1)N[C@@H](Cc1ccc(O)cc1)C(=O)O
inactive: [1] 117% | [2] 93.6% | [3] 102% | [4] 97.7% | [5] 109% | [6] 107% | [7] 108% | [8] 102% | [9] 99.7% | [10] 100% | [11] 113% | [12] 106% | [13] 98.9% | [14] 96.7% | [15] 103% | [16] 101% | [17] 100% | [18] 92.8% | [19] 104% | [20] 108%

CCCCCCCCCCCCCCCCCC1=NCCN1CCOC1=C(Cl)C(=O)c2ccccc2C1=O
inactive: [1] 109% | [2] 21.7% | [3] 67.1% | [4] 55.9% | [5] 102% | [6] 91.2% | [7] 108% | [8] 104% | [9] 72.3% | [10] 83.1% | [11] 55.4% | [12] 65% | [13] 87.4% | [14] 81.4% | [15] 66.4% | [16] 55.3% | [17] 103% | [18] 40.6% | [19] 66.6% | [20] 92.1%

COc1c(CCC[P+](c2ccccc2)(c2ccccc2)c2ccccc2)cc2c(c1OC)OCO2
inactive: [1] 23.5% | [2] 12.3% | [5] 29% | [6] 15.4% | [7] 20.8% | [8] 20.2% | [10] 12.2% | [11] 92.3% | [12] 38.2% | [19] 15.9% | [20] 25.1%
active: [3] 9.97% | [4] -8.84% | [9] -3.96% | [13] -3.69% | [14] 9.64% | [15] 7.32% | [16] -0.165% | [17] -68.6% | [18] -3.8%

COC(=O)c1c2c(c(C)[n+]([O-])c1C)C(=O)C(NCc1ccc(F)c(Cl)c1)=CC2=O
inactive: [1] 36.2% | [5] 36.2% | [7] 39% | [13] 109% | [20] 57.9%
active: [2] 5.87% | [3] -93.5% | [4] 2.68% | [6] 9.33% | [8] 3.31% | [9] -69.3% | [10] -19.6% | [11] 8.29% | [12] 5% | [14] 7.17% | [15] -20.4% | [16] 5.89% | [17] -71.6% | [18] -42% | [19] 9.57%

COc1ccc(-c2nc3c(N)c(CO)c(C)nc3o2)cc1
inactive: [1] 102% | [2] 91.5% | [3] 96.7% | [4] 111% | [5] 96% | [6] 94.9% | [7] 99.1% | [8] 93.9% | [9] 101% | [10] 106% | [11] 102% | [12] 97.7% | [13] 98.9% | [14] 111% | [15] 96.5% | [16] 103% | [17] 95.3% | [18] 97.7% | [19] 93.5% | [20] 106%

O=C(/C=C/c1c(Cl)nc2sccn12)c1nccs1
inactive: [1] 112% | [2] 84.3% | [3] 108% | [4] 95.8% | [5] 70.7% | [6] 84.8% | [7] 110% | [8] 106% | [9] 81% | [10] 93.9% | [11] 99.3% | [12] 97.5% | [13] 67.1% | [14] 102% | [15] 91.6% | [16] 91.1% | [17] 95.6% | [18] 89.7% | [19] 89.1% | [20] 104%

CCOC(=O)c1ccc(N2NC(=O)/C(=C/c3ccc([N+](=O)[O-])o3)C2=O)cc1
inactive: [1] 113% | [2] 114% | [3] 105% | [4] 133% | [5] 44% | [6] 99.8% | [7] 118% | [8] 108% | [9] 90.7% | [10] 116% | [11] 96.6% | [12] 114% | [13] 99.9% | [14] 115% | [15] 108% | [16] 79.2% | [17] 108% | [18] 112% | [19] 91.6% | [20] 108%

CCCCCS(=O)(=O)Nc1ccc(C(=O)O)cc1
inactive: [1] 103% | [2] 104% | [3] 98.2% | [4] 106% | [5] 114% | [6] 101% | [7] 110% | [8] 102% | [9] 95% | [10] 101% | [11] 109% | [12] 97.2% | [13] 92.3% | [14] 106% | [15] 92.8% | [16] 102% | [17] 100% | [18] 98.8% | [19] 99.9% | [20] 111%
